This note sets out measurements from PubChem BioAssay (NCI).

The panel holds about 83,000 compounds, 20% with a hit somewhere; the sample as a whole holds those more often.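 Treatment: one concentration, 48 hours, 96-well format. Scoring: percent growth, with anything below 10 considered active.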 Unmarked numbers belong to inactive results. Activity calls are given as the source filed them.

Among the test systems are HCT-15 colon; HT29 colon; SNB-75 CNS; SNB-19 CNS; U251 CNS; PC-3 prostate; SK-MEL-5 melanoma; UACC-62 melanoma; LOX IMVI melanoma; SK-MEL-28 melanoma; SK-MEL-2 melanoma; EKVX NSCLC; SN12C renal; UO-31 renal; TK-10 renal; ACHN renal; CAKI-1 renal; A498 renal; CCRF-CEM leukemia; MOLT-4 leukemia.
Holding throughout (test): NCI-60 one-dose screen, 48 h (100 = growth as untreated, 0 = no growth, -100 = all killed)
What all share (conditions): 10 µM unless noted

In the case of `Cn1c(=O)c2[nH]c(CCCc3nc4c([nH]3)c(=O)n(C)c(=O)n4C)nc2n(C)c1=O`, the growth in the assay on HCT-15 colon was 115%; with HT29 colon, 109%; in the assay with SNB-75 CNS it was 105%; with SNB-19 CNS, 101%; with U251 CNS, 107%; in the assay on PC-3 prostate it was 94%. In addition, the growth with SK-MEL-5 melanoma is 103%; with UACC-62 melanoma it was 96.8%; with LOX IMVI melanoma, 105%; in the assay on SK-MEL-28 melanoma, 131%; in the assay on SK-MEL-2 melanoma, 109%; in the assay on EKVX NSCLC, 113%. For the same compound, the growth in the assay on SN12C renal was 103%; in the assay on UO-31 renal, 102%; in the assay on TK-10 renal, 118%; in the assay on ACHN renal, 103%; in the assay on CAKI-1 renal it was 108%; in the assay on A498 renal, 142%. In addition, the growth in the assay with CCRF-CEM leukemia was 124%; in the assay with MOLT-4 leukemia, 136%.

As for `COc1ccc(-c2nc(N=Nc3c(O)[nH]c4ccccc34)nc(N3CCOCC3)c2C#N)cc1`, the growth was 69.9% in the assay with HCT-15 colon; 49.2% in the assay with HT29 colon; 44% in the assay on SNB-75 CNS; 72.6% in the assay with SNB-19 CNS; 37.8% with U251 CNS; 72.7% in the assay with PC-3 prostate. The growth was 57.5% in the assay with SK-MEL-5 melanoma; 50.3% with UACC-62 melanoma; 66.8% in the assay on LOX IMVI melanoma; 72.2% in the assay with SK-MEL-28 melanoma; 77.9% in the assay with SK-MEL-2 melanoma; 74.5% in the assay with EKVX NSCLC. Moreover, the growth was 73.3% with SN12C renal; 84.8% with UO-31 renal; 71.5% in the assay with TK-10 renal; 25% with ACHN renal; 43.3% in the assay with CAKI-1 renal; 67.4% in the assay with A498 renal. Also, the growth in the assay with CCRF-CEM leukemia is 75.5%; in the assay with MOLT-4 leukemia it was 80.8%.

As for `COc1ccc(C(O)c2cc3c(N)c(C(=O)Nc4ccc(Br)cc4)sc3nc2C)cc1` (stereo not given), the growth in the assay with HCT-15 colon was 18.2%; in the assay with HT29 colon, -34.2% (active); with SNB-75 CNS it was -10.8% (active); in the assay with SNB-19 CNS it was 36.1%; with U251 CNS it was 17.2%; in the assay on PC-3 prostate, 18.2%. For the same compound, the growth with SK-MEL-5 melanoma is 16.4%; in the assay with UACC-62 melanoma it was 26.1%; in the assay with LOX IMVI melanoma it was 33.4%; in the assay on SK-MEL-28 melanoma, 60%; with SK-MEL-2 melanoma, 33.7%; in the assay on EKVX NSCLC, 32%. Also, the growth in the assay with SN12C renal was 36%; in the assay on UO-31 renal it was 43%; in the assay with TK-10 renal it was 39.5%; in the assay with ACHN renal, 37.8%; in the assay with CAKI-1 renal it was 32.5%; in the assay on A498 renal, -1.93% (active). Also, the results for the growth with CCRF-CEM leukemia and in the assay on MOLT-4 leukemia were 6.36% (active) and 17.5%, respectively.

On to `COc1ccc(/C=N/NC(=O)c2cccc3cc[nH]c23)cc1O`, for which the growth in the assay on HCT-15 colon was 33.2%; in the assay with HT29 colon it was 19.7%; with SNB-75 CNS it was 18.6%; with SNB-19 CNS, 39.7%; with U251 CNS, 26.6%; in the assay on PC-3 prostate it was 31.5%. For the same compound, the growth with SK-MEL-5 melanoma was 2.92% (active); in the assay on UACC-62 melanoma, 33%; with LOX IMVI melanoma, 53.1%; in the assay on SK-MEL-28 melanoma, 63.4%; in the assay on SK-MEL-2 melanoma, 52.3%; with EKVX NSCLC, 32.1%. The growth in the assay on SN12C renal is 53.9%; in the assay on UO-31 renal it was 60.4%; in the assay on TK-10 renal it was 47.1%; in the assay with ACHN renal, 57.9%; in the assay with CAKI-1 renal, 46.5%; with A498 renal, 74.5%. Also, the growth with CCRF-CEM leukemia is 0.582% (active); with MOLT-4 leukemia, 38.2%.

Regarding `CN1CCN(c2cnc(C(=O)Nc3cc(F)cc4cccnc34)cn2)CC1`, the growth in the assay on HCT-15 colon is 30.8%; in the assay on HT29 colon, 42.6%; with SNB-75 CNS, 95.2%; in the assay on SNB-19 CNS, 87.4%; with U251 CNS, 79.9%; in the assay on PC-3 prostate it was 21.4%. The growth with SK-MEL-5 melanoma is 89.2%; in the assay with UACC-62 melanoma it was 95.3%; in the assay with LOX IMVI melanoma, 59.6%; with SK-MEL-28 melanoma, 67.8%; with SK-MEL-2 melanoma, 94.8%; in the assay on EKVX NSCLC it was 45.5%. Also, the growth was 62.2% in the assay with SN12C renal; 43% in the assay with UO-31 renal; 69.3% with TK-10 renal; 26.5% with ACHN renal; 57.3% in the assay on CAKI-1 renal; 75.7% in the assay on A498 renal. For the same compound, the growth in the assay with CCRF-CEM leukemia is 35.6%; in the assay on MOLT-4 leukemia it was 23.5%.

Turning to `COc1ccc(C(O)c2cc3c(N)c(C(=O)Nc4ccc(Cl)cc4)sc3nc2C)cc1` (stereo not given), the growth is 12.3% with HCT-15 colon; -6.54% (active) in the assay with HT29 colon; -22.5% (active) with SNB-75 CNS; 37.2% in the assay on SNB-19 CNS; 20.2% with U251 CNS; 21.4% in the assay with PC-3 prostate. In addition, the growth was 15.4% with SK-MEL-5 melanoma; 17.3% in the assay with UACC-62 melanoma; 29.2% in the assay with LOX IMVI melanoma; 59.6% with SK-MEL-28 melanoma; 37.1% in the assay with SK-MEL-2 melanoma; 37% in the assay with EKVX NSCLC. Further, the growth was 34.6% in the assay with SN12C renal; 37% with UO-31 renal; 42.4% in the assay on TK-10 renal; 35.6% with ACHN renal; 25.2% in the assay with CAKI-1 renal; -5.66% (active) with A498 renal. For the same compound, the growth was 8.15% (active) in the assay on CCRF-CEM leukemia and 15.5% with MOLT-4 leukemia.

Turning to `CS(=O)(=O)c1ccc(-c2cc3c(oc2=O)-c2ccccc2OC3O)cc1` (stereo not given), the growth was 94.4% with HCT-15 colon; 105% in the assay on HT29 colon; 84.6% with SNB-75 CNS; 89% in the assay on SNB-19 CNS; 97.7% with U251 CNS; 89.8% with PC-3 prostate. The growth in the assay with SK-MEL-5 melanoma was 101%; with UACC-62 melanoma, 92.2%; with LOX IMVI melanoma it was 98%; in the assay with SK-MEL-28 melanoma, 101%; in the assay on SK-MEL-2 melanoma it was 99.2%; in the assay on EKVX NSCLC, 98.4%. Besides, the growth is 104% with SN12C renal; 74% in the assay with UO-31 renal; 99.9% in the assay with TK-10 renal; 98.6% with ACHN renal; 75.4% with CAKI-1 renal; 87.7% in the assay on A498 renal. Moreover, the values for the growth with CCRF-CEM leukemia and with MOLT-4 leukemia were 58.9% and 86.3%, respectively.
